KCNQ2 block = inhibitors of rat KCNQ2 potassium channel | CHO-K1 KCNQ2, FluxOR thallium flux, 20 min; stronger effect = lower value | B-score at 10 µM | 310,000 compounds, 1.1% hits;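 active = fluorescence ratio B-score at most minus 3 library SDs, with starting brightness B-score within 2 library SDs, cut at about -5.5 in these data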
KCNQ2 pot = KCNQ2 (rat) channel potentiation. B-score at 10 µM. 310,000 compounds, 0.54% hits. O88943. AID 2239. CHO-K1 KCNQ2, FluxOR thallium flux fluorescence; stronger effect = higher value;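 active = fluorescence ratio B-score at least 3 SD of library B-scores, with initial fluorescence B-score within 3 of them, cut at about 5.3 in these data; same plate scores as AID 2156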;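 note: B-score of peak minus minimum over baseline fluorescence ratio after K+ and Tl+ stimulus; positive B-score means potentiation of KCNQ2 with more thallium influx and brighter signal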
Kir21 confirm = confirmation of mouse Kir2.1 potassium channel inhibitors; 2,300 compounds, 41% hits; AID 2032; shares compounds with KCNQ2 pot; Tl flux remaining, % of negative control (stronger effect = lower value), % at 10 µM; Kir2.1-expressing cells, FluxOR thallium flux fluorescence; stronger effect = lower value;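 active = Primary-screen hit whose thallium flux fell at least 3 control SD below untreated wells in both duplicates, with normal baseline fluorescence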
HEK293 ctr = alters thallium flux in parental HEK293 cells, Kir2.1 counter-screen; shares compounds with KCNQ2 pot; FluxOR signal as % of negative control (100 = no effect), % at 10 µM; 2,300 compounds, 19% hits; AID 2105; FluxOR thallium flux fluorescence; 0% = unstimulated blank wells;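 active = dye signal at least 3 control SD above or below untreated wells in both duplicates, raw fluorescence within 3, either direction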;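 note: percent is based on the flux ratio of peak minus minimum fluorescence over baseline F0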
CHO-K1 Tl ctr = alters thallium flux in parental CHO-K1 cells, KCNQ2 counter-screen; shares compounds with KCNQ2 pot; FluxOR thallium flux fluorescence; zero = vehicle mean+3SD, 100% = vehicle-minus-blank window; activity increase over 3SD of controls, % at 10 µM; 1,200 compounds, 43% hits; AID 2282;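 active = signal rise of at least 3 SD above the untreated control mean, in both duplicate wells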;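 note: counter screen of KCNQ2 potentiator hits so any rise reflects channel-independent effects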
KCNQ1 sel pot = selectivity of KCNQ2 potentiators: effect on human KCNQ1. activation over 3SD threshold, % at 10 µM. CHO KCNQ1 stable, FluxOR thallium flux fluorescence; beyond 3SD, as % of vehicle-control signal. shares compounds with KCNQ2 pot. 1,200 compounds, 28% hits. AID 2283;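 active = fluorescence ratio rise of at least 3 SD of vehicle wells above their mean, in both replicate wells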
KCNQ2 pot confirm = confirmation of rat KCNQ2 potassium channel potentiators; AID 2287; shares compounds with KCNQ2 pot; 1,200 compounds, 68% hits; potentiation, less the hit threshold, % at 10 µM; CHO-KCNQ2 cells, FluxOR thallium flux fluorescence;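 active = fluorescence ratio rising 3 SD or more over the vehicle control mean in both replicates, plus primary screen hit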;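 note: peak minus minimum thallium fluorescence divided by baseline after K/Tl stimulus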
Kir2-1 sel = selectivity of KCNQ2 potentiators: effect on mouse Kir2.1. shares compounds with KCNQ2 pot. HEK293 Kir2.1, FluxOR thallium flux fluorescence. activity over 3SD threshold, % at 10 µM. 1,200 compounds, 2% hits. AID 2345;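 active = fluorescence ratio rise of at least 3 SD above the vehicle-control mean, seen in both replicates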
KCNQ2 W236L MoA = KCNQ2 potentiators acting on retigabine-insensitive rat KCNQ2 W236L mutant; shares compounds with KCNQ2 pot; current increase over 3SD of negative controls (%), stronger effect = higher value, % at 25 µM; AID 2558; CHO KCNQ2-W236L, automated patch clamp current; 940 compounds, 10% hits;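 active = current increase at least 3 SD of the untreated controls above them in both duplicate recordings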
Target sequence (O88943 whole entry W236L, looked up): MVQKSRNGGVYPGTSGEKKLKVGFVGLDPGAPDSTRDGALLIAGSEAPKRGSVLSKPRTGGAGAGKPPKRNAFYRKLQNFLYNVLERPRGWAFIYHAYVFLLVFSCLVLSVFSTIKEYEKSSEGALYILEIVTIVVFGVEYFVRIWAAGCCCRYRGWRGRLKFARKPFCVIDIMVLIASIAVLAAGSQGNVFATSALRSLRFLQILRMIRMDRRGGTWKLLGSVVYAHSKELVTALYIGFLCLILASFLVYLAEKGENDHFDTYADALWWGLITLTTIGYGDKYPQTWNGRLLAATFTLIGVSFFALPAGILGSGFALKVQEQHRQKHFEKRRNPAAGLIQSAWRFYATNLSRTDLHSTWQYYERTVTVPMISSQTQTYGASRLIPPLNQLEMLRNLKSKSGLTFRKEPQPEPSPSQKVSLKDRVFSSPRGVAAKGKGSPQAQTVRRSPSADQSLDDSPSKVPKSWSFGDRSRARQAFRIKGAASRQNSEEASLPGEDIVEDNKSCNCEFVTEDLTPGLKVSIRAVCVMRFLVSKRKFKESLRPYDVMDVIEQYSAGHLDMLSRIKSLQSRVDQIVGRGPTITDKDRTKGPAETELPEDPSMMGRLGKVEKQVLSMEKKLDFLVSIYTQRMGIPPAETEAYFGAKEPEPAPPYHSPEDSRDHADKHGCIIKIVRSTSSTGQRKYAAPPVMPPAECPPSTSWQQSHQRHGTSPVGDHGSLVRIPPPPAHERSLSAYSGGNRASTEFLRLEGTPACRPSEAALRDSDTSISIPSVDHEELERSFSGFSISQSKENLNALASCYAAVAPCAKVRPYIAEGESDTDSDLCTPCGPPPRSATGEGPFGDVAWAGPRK
Numbers stand for hits; - = inactive; . = no result given. A selection: hits, their analogues and other compounds. The true share with any hit is near 1.6%.

SMILES	KCNQ2 block	KCNQ2 pot	Kir21 confirm	HEK293 ctr	others
CC(C(=O)NCCCc1ccccc1)n1cccc1C(=O)c1ccccc1 (configuration not stated)	-	.	64.5%	-
O=C(OCC(=O)N1CCN(c2ccccc2)CC1)c1ccc[n+]([O-])c1	-	-	.	.
CC(=O)c1cc(F)ccc1OCC(=O)N1CCCc2ccccc21	-	.	54%	-
O=C(NN1C(=O)C2C3C=CC(C3)C2C1=O)c1ccncc1 (configuration not stated)	-	-	.	.
CCOc1ccccc1C(=O)N[C@H](C(=O)OCc1cc(=O)oc2cc(C)ccc12)C(C)C	-	.	.	.
CCN1CCN(C(=O)c2cccc(OC3CCN(S(C)(=O)=O)CC3)c2)[C@@H](C)C1=O	-	-	.	.
COc1ccc(S(=O)(=O)N2CCOC23CCN(S(=O)(=O)c2c(C)cc(C)cc2C)CC3)cc1	-	.	.	.
CCOc1cccc(CN(C)CC2CCCN(CCc3ccc(Cl)cc3)C2)c1O (configuration not stated)	-	.	48%	-
CC(C)=NOCC(=O)Nn1c(COc2ccccc2)nc2ccccc2c1=O	-	-	.	.
COc1cccc(NC(=O)c2nc(S(C)(=O)=O)ncc2Cl)c1	-	.	63%	64%
CCCc1nnc(NC(=O)c2nc(S(=O)(=O)Cc3ccc(C)cc3)ncc2Cl)s1	-	10.2	.	.	CHO-K1 Tl ctr=-;KCNQ1 sel pot=-;KCNQ2 pot confirm=55.3;Kir2-1 sel=-;KCNQ2 W236L MoA=24.9%
CCOC(=O)N1CCN(C(=O)c2cccc(N3C(=O)NC4CC3(C)Oc3ccc(Cl)cc34)c2)CC1 (configuration not stated)	-	.	.	.
Cc1cc2ccccc2nc1SCC(=O)NC1CCCCC1	-	11	-	-	CHO-K1 Tl ctr=-;KCNQ1 sel pot=-;KCNQ2 pot confirm=11;Kir2-1 sel=-;KCNQ2 W236L MoA=-
COc1ccc(NC(=O)CSCc2cc(=O)n3c(C)csc3n2)cc1	-	-	.	.
Cn1ncc2c(O/N=C(\N)c3ccc(C(F)(F)F)cc3)ncnc21	-	6	-	-	CHO-K1 Tl ctr=20;KCNQ1 sel pot=5.7;KCNQ2 pot confirm=-;Kir2-1 sel=-
CCOC(=O)C1CCCN(C(=O)/C(=C/c2ccco2)NC(=O)c2ccccc2)C1 (configuration not stated)	-	-	.	.
Nc1cc(N2CCCCC2)c(Cl)cc1[N+](=O)[O-]	-	9.2	-	-	CHO-K1 Tl ctr=139;KCNQ1 sel pot=-;KCNQ2 pot confirm=45;Kir2-1 sel=-;KCNQ2 W236L MoA=28%
COc1ccc(OCCNS(=O)(=O)c2ccc3oc4ccccc4c3c2)cc1	-	-	.	.
Cc1ccc(N(C(=O)c2csnn2)C(C(=O)NC2CCCCC2)c2ccncc2)cc1 (configuration not stated)	-	-	.	.
COc1ccccc1NC(=O)c1ccc(N2CC3CC(C2)c2cccc(=O)n2C3)c(NC(=O)c2ccncc2)c1 (configuration not stated)	-	-	.	.
CCOc1ccc(NS(=O)(=O)c2ccc(NC(C)=O)c(OC)c2)cc1	-	.	.	.
COc1cccc(NC(=O)c2csc3c2CCCC3)c1	-	8.04	-	-	CHO-K1 Tl ctr=-;KCNQ1 sel pot=-;KCNQ2 pot confirm=1.2;Kir2-1 sel=-;KCNQ2 W236L MoA=-
CCN(CC)c1ccc(NC(=S)NC(=O)c2ccco2)cc1	-	11	-	204%	CHO-K1 Tl ctr=-;KCNQ1 sel pot=-;KCNQ2 pot confirm=28;Kir2-1 sel=-;KCNQ2 W236L MoA=-
Cc1ccc(S(=O)(=O)N2CCN=C2SCc2ccc(Cl)c(Cl)c2)cc1	-	.	.	.
CNC(=S)N1CCC(NC(=O)C(Cc2ccccc2)NC(C)=O)CC1 (configuration not stated)	-	-	.	.
SMILES	KCNQ2 block	KCNQ2 pot	Kir21 confirm	HEK293 ctr	others
O=C1NCCCc2c1oc1ccc(O)cc21	-	-	.	.
C=C(C)c1ccc(C(C)(C)NC(=O)NCc2ccco2)cc1	-	-	.	.
CCN1CCN(CCCNC(=O)c2ccc(/C=C3/Sc4ccccc4N(Cc4ccccc4F)C3=O)cc2)CC1	-	.	.	.
O=C(Nc1nnc(-c2ccccc2)o1)c1cc(Cl)sc1Cl	-	-	.	.
CC(C)(C)n1nnnc1C(c1cccnc1)N1CCN(c2cccc(C(F)(F)F)c2)CC1 (configuration not stated)	-	-	.	.
CCN(CC)c1nc(C#N)nc(N(CC)CC)n1	-	.	.	.
COc1ccccc1N1CCN(Cc2ccc(O)c3ncccc23)CC1	-	6.5	-	126%	CHO-K1 Tl ctr=-;KCNQ1 sel pot=-;KCNQ2 pot confirm=3.8;Kir2-1 sel=-;KCNQ2 W236L MoA=-
CN(C(=O)C1CCCCC1)C1(C)CCS(=O)(=O)C1 (configuration not stated)	-	.	.	.
O=c1c(O)c(-c2cccs2)oc2ccccc12	-	13	-	-	CHO-K1 Tl ctr=9.6;KCNQ1 sel pot=-;KCNQ2 pot confirm=66;Kir2-1 sel=-;KCNQ2 W236L MoA=-
C=CCn1c(SCC#N)nc2sc(CC)cc2c1=O	-	.	.	.
CC[n+]1c(/C=C/Nc2ccccc2)sc2ccccc21	-	-	.	.
CCNC(=O)NC(=O)C(C)OC(=O)c1cccn1C (configuration not stated)	-	-	.	.
CC(NC(=O)/C(C#N)=C/c1cn[nH]c1-c1ccccc1)c1ccccc1 (configuration not stated)	-	.	.	.
CCCOC(=O)CSC1=C(C#N)C(c2ccccc2OCC)C(C#N)C(=O)N1 (configuration not stated)	-	-	.	.
CC(C)(C)CN1CCN(Cc2cccnc2)CC1CCO (configuration not stated)	-	-	.	.
O=C(COc1ccccc1CNCc1ccccc1)Nc1ccccc1	-	.	35.0%	-
CCOC(=O)c1cccc(Nc2ncnc3ccc(C)cc23)c1	-	-	52%	-
COc1ccc(C(=O)Nc2nc(CC(=O)NCCc3ccccc3OC)cs2)cc1	-	-	.	.
COc1ccc(CN(C(C)=O)c2cccc(C)c2C)cc1	-	.	.	.
O=C(Nc1sc2c(c1C(=O)O)CCCC2)c1ccc(Cl)cc1	-	7.88	-	-	CHO-K1 Tl ctr=-;KCNQ1 sel pot=-;KCNQ2 pot confirm=-;Kir2-1 sel=-
CC(C)c1ccc(NC2CCCN(C(=O)c3n[nH]c4c3CCC4)C2)cc1 (configuration not stated)	-	.	.	.
OCCNc1ncnc2c1c(-c1ccccc1)c(-c1ccccc1)n2Cc1ccco1	-	.	.	.
COCCN(Cc1nc(-c2ccc(-c3ccccc3)cc2)oc1C)C(C)C	-	.	.	.
CC(C)C[C@H](N)c1nnc(S(=O)(=O)Cc2cccc(F)c2)o1	-	.	72.5%	-
Cc1cc(C(=O)CSc2ccc(F)cc2)cc(C)c1O	-	-	.	.
Cc1nc(C)c(-c2ccc(SCc3ccccc3F)nn2)s1	-	.	.	.
CCn1c(CSCc2ccc(C)cc2)nnc1SCC(=O)NCc1ccccc1	-	.	-	-
Cc1cc(OC(=O)c2cc([N+](=O)[O-])ccc2Cl)c([N+](=O)[O-])c(=O)[nH]1	-	-	.	.
C=CCOc1ccc(/C=C2\SC(=S)N(NS(=O)(=O)c3ccc(C)cc3)C2=O)cc1	-	7.7	-	158.5%	CHO-K1 Tl ctr=16.8;KCNQ1 sel pot=-;KCNQ2 pot confirm=17.1;Kir2-1 sel=-;KCNQ2 W236L MoA=-
